Test results published in publication PMC7862700, “An all-to-all approach to the identification of sequence-specific readers for epigenetic DNA modifications on cytosine”.

Columns and labels:
Experiment in all cases: DAPPL (digital affinity profiling via proximity ligation, sequencing); 10 mM Tris-HCl pH 7.5, 50 mM NaCl, 1 mM DTT, 4% glycerol, room temperature, 30 min; GST-TFs on glutathione beads, 16-mer random dsDNA library, 0.1% formaldehyde crosslink after washing; high values mean tight binding
[1] = target: T1, FLI1 (Homo sapiens, UniProt Q01543 1-452); conditions: protein: recombinant; tags: N-terminal GST; dsDNA, one strand shown
T1 sequence: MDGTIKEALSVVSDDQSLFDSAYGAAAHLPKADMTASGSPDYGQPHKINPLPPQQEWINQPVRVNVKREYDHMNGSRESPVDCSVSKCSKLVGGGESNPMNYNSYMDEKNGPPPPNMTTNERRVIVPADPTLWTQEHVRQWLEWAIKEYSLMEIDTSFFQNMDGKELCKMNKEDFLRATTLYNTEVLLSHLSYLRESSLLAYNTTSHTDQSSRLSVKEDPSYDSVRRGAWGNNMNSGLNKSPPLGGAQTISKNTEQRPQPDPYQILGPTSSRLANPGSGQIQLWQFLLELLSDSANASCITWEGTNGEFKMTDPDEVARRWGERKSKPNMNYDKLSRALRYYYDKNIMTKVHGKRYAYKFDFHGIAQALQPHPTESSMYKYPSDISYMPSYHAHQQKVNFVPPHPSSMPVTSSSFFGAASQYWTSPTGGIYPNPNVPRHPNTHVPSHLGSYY
In short: (§1)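 A tag-only sample was pooled with DNA-barcoded human transcription factors that had been expressed in yeast as GST fusions and captured on glutathione beads. The pools were incubated for 30 min at room temperature with 200 nmole of a random double-stranded 16-mer DNA library in Tris/NaCl/DTT/glycerol buffer, then washed, crosslinked with 0.1% formaldehyde, proximity-ligated (BsaI/T4 ligase, 1 h, 37 °C), PCR-amplified and sequenced on an Illumina NextSeq500. Binding signal is each hexamer's read frequency for a factor divided by its frequency for the tag-only sample.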

[2] = target: T2, ELK1 (Homo sapiens, UniProt P19419 1-428); conditions: protein: recombinant; tags: N-terminal GST; dsDNA, one strand shown
T2 sequence: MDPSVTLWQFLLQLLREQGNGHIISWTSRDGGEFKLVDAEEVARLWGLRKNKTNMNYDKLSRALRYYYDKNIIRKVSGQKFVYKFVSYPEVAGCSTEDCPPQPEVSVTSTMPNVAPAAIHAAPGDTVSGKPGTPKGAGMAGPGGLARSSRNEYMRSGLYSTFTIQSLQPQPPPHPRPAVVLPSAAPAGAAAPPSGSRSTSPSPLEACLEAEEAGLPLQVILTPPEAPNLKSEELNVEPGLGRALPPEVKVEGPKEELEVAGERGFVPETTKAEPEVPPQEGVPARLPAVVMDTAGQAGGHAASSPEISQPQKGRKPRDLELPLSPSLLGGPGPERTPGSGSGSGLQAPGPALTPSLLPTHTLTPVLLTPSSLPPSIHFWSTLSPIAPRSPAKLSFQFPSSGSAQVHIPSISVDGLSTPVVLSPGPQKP
In short: as §1

[3] = target: T3, GABPA (Homo sapiens, UniProt Q06546 1-454); conditions: protein: recombinant; tags: N-terminal GST; dsDNA, one strand shown
T3 sequence: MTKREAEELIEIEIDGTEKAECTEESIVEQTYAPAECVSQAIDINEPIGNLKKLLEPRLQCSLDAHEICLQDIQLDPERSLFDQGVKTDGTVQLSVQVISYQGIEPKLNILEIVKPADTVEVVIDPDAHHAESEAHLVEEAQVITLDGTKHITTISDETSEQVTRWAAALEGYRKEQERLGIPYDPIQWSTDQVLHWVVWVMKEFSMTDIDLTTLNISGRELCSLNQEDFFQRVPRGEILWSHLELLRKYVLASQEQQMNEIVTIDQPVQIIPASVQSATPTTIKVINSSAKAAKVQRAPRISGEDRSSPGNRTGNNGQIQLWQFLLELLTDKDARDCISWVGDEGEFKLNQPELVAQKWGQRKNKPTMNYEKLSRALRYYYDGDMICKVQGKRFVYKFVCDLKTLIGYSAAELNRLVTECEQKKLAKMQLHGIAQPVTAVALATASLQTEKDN
In short: as §1

[4] = target: T4, ERG (Homo sapiens, UniProt P11308 1-479); conditions: protein: recombinant; tags: N-terminal GST; dsDNA, one strand shown
T4 sequence: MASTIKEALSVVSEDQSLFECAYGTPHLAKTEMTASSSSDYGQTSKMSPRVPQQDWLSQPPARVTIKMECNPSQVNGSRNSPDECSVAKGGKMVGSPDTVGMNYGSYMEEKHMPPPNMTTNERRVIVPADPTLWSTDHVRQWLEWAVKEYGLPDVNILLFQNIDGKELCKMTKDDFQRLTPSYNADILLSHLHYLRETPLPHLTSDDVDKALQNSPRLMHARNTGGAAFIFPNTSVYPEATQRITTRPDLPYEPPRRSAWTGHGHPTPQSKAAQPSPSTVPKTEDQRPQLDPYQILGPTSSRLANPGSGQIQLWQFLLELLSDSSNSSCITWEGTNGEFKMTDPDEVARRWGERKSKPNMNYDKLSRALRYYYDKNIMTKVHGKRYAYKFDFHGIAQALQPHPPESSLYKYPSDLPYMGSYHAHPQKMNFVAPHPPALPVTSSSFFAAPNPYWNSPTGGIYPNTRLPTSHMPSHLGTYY
In short: as §1

[5] = target: ELF1 (Homo sapiens, UniProt P32519 1-619); conditions: protein: recombinant; tags: N-terminal GST; dsDNA, one strand shown
Chain of ELF1 (P32519 whole entry): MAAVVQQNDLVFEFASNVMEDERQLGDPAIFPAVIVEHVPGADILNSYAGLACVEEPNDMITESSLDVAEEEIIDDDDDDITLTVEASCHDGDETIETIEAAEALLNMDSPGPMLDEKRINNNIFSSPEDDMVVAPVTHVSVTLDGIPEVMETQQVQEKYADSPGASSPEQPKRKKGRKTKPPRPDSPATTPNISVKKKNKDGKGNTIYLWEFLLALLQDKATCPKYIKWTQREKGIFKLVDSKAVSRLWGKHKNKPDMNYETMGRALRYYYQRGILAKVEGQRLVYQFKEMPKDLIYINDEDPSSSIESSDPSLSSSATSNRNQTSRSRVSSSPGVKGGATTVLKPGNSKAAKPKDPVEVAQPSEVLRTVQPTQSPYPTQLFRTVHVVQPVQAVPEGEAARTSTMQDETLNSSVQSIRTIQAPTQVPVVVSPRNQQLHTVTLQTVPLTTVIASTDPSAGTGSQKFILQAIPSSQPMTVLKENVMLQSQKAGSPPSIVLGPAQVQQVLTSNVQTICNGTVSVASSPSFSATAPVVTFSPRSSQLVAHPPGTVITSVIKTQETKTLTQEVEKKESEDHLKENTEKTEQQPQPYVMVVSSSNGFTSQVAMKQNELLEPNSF
In short: as §1

[6] = target: T5, EHF (Homo sapiens, UniProt Q9NZC4 1-300); conditions: protein: recombinant; tags: N-terminal GST; dsDNA, one strand shown
T5 sequence: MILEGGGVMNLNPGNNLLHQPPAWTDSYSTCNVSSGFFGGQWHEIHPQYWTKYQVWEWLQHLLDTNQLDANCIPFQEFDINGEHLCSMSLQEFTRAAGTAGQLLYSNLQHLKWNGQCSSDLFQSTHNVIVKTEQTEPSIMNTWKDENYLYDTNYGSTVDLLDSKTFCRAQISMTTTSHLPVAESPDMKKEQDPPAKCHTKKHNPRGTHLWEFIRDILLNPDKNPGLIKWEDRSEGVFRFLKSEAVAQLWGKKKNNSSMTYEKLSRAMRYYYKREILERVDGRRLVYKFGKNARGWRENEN
In short: as §1

[7] = target: SPI1 (Homo sapiens, UniProt P17947 1-270); conditions: protein: recombinant; tags: N-terminal GST; dsDNA, one strand shown
In short: as §1

[8] = target: SPIB (Homo sapiens, UniProt Q01892 1-262); conditions: protein: recombinant; tags: N-terminal GST; dsDNA, one strand shown
Chain of SPIB (Q01892 whole entry): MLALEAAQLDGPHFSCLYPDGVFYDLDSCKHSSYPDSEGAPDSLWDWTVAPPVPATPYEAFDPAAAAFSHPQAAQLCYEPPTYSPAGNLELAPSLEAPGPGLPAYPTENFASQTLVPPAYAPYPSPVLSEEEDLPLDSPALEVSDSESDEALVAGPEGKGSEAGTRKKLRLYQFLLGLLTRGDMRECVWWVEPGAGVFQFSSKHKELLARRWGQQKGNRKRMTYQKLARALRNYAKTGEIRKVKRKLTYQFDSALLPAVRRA
In short: as §1

[9] = target: T6, ELK3 (Homo sapiens, UniProt P41970 1-407); conditions: protein: recombinant; tags: N-terminal GST; dsDNA, one strand shown
T6 sequence: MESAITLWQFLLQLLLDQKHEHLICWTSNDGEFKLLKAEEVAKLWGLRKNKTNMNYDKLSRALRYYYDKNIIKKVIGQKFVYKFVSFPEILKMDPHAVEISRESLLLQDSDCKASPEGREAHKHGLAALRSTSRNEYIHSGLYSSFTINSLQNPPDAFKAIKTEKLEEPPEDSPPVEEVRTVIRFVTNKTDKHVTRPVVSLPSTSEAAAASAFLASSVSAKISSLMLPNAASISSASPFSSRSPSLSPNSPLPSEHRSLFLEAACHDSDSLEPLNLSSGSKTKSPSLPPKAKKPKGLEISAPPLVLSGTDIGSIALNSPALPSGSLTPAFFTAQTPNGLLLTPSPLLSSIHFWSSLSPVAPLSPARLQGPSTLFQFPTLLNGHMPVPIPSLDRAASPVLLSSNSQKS
In short: as §1

[10] = target: T7, FEV (Homo sapiens, UniProt Q99581 1-238); conditions: protein: recombinant; tags: N-terminal GST; dsDNA, one strand shown
T7 sequence: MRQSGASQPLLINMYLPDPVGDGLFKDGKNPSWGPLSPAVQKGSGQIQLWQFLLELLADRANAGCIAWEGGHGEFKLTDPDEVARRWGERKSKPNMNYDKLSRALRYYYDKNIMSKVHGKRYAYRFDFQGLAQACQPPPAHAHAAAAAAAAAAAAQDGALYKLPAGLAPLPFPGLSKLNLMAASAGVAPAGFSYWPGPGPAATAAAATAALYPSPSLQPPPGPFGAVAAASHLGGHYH
In short: as §1

[11] = target: ETV5 (Homo sapiens, UniProt P41161 1-510); conditions: protein: recombinant; tags: N-terminal GST; dsDNA, one strand shown
Chain of ETV5 (P41161 whole entry): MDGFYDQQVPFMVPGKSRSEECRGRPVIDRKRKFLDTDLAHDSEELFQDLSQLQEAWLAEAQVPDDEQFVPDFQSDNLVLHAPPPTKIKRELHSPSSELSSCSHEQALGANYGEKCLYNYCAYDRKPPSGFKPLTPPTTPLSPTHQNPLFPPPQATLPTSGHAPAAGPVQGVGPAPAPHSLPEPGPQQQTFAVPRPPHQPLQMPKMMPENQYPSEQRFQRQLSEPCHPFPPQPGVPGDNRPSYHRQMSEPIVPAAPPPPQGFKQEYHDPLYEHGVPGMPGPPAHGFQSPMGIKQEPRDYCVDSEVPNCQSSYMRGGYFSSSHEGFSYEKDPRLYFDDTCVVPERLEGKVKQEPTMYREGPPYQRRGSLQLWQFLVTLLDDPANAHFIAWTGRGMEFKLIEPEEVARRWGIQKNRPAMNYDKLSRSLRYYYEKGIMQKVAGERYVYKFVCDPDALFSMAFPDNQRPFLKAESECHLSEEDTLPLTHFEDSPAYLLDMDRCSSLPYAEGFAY
In short: as §1

[12] = target: HSF1 (Homo sapiens, UniProt Q00613 1-529); conditions: protein: recombinant; tags: N-terminal GST; chain copies: 3; dsDNA, one strand shown
Chain of HSF1 (Q00613 whole entry): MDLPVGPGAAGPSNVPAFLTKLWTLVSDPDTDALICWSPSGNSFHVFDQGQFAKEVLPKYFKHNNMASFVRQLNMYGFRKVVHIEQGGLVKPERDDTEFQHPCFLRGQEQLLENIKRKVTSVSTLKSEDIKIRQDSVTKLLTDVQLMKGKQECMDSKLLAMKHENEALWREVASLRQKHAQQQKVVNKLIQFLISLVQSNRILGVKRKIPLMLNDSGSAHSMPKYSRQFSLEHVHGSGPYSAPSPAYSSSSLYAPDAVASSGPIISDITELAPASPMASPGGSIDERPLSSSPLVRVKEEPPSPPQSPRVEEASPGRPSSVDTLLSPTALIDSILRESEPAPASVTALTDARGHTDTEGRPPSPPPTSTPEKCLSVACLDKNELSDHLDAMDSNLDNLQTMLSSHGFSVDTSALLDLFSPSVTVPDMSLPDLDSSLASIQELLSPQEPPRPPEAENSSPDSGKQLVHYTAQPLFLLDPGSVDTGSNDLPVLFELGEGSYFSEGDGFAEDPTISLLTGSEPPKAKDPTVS
In short: as §1

[13] = target: T8, SPIC (Homo sapiens, UniProt Q8N5J4 1-248); conditions: protein: recombinant; tags: N-terminal GST; dsDNA, one strand shown
T8 sequence: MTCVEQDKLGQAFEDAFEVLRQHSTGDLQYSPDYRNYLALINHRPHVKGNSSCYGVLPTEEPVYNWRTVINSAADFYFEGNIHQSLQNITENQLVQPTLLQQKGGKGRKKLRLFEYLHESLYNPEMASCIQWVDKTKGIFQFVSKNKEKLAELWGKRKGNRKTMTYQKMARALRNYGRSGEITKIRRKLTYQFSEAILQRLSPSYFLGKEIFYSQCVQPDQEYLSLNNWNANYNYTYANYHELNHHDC
In short: as §1

[14] = target: ELF4 (Homo sapiens, UniProt Q99607 1-663); conditions: protein: recombinant; tags: N-terminal GST; dsDNA, one strand shown
Chain of ELF4 (Q99607 whole entry): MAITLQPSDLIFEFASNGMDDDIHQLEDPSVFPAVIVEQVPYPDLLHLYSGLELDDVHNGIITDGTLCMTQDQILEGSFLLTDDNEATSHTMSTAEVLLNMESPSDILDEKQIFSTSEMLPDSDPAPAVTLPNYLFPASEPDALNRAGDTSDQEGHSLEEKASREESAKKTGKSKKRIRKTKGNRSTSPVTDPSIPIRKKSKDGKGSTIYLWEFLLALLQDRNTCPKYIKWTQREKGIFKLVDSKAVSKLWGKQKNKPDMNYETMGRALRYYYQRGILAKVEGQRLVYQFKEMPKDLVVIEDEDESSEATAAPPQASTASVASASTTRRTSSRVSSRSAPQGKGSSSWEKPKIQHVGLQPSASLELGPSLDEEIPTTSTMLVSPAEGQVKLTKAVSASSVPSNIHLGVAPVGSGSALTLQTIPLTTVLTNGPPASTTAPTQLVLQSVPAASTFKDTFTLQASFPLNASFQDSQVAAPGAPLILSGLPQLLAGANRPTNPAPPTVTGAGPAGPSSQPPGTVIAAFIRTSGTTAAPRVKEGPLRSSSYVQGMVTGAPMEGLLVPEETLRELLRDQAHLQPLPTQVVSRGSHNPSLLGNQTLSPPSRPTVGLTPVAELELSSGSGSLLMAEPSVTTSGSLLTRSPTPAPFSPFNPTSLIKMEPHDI
In short: as §1

[15] = target: T9, ELK4 (Homo sapiens, UniProt P28324-2 1-405); conditions: protein: recombinant; tags: N-terminal GST; dsDNA, one strand shown
T9 sequence: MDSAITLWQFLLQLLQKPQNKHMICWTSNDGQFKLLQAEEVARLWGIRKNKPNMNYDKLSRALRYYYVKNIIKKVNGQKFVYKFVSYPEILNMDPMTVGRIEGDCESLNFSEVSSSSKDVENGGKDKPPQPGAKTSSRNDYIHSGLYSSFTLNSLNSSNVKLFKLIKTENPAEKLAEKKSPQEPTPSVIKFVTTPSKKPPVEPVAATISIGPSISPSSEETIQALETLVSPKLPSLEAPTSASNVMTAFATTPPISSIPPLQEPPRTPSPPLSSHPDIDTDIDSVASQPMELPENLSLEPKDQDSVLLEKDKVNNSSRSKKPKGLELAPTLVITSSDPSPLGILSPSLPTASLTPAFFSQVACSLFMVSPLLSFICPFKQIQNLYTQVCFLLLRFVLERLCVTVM
In short: as §1

[16] = target: T10, ETV2 (Homo sapiens, UniProt O00321 1-342); conditions: protein: recombinant; tags: N-terminal GST; dsDNA, one strand shown
T10 sequence: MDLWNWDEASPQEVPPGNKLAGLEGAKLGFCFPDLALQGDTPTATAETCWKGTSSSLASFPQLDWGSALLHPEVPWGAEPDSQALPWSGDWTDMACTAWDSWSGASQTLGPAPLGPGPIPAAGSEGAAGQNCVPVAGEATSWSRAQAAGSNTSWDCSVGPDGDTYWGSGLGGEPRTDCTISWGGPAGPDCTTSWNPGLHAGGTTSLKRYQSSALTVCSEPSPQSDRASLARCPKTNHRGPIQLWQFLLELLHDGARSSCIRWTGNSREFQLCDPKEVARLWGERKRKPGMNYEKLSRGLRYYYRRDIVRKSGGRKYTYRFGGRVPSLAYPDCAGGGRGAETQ
In short: as §1

[17] = target: T11, ELF3 (Homo sapiens, UniProt P78545 1-371); conditions: protein: recombinant; tags: N-terminal GST; dsDNA, one strand shown
T11 sequence: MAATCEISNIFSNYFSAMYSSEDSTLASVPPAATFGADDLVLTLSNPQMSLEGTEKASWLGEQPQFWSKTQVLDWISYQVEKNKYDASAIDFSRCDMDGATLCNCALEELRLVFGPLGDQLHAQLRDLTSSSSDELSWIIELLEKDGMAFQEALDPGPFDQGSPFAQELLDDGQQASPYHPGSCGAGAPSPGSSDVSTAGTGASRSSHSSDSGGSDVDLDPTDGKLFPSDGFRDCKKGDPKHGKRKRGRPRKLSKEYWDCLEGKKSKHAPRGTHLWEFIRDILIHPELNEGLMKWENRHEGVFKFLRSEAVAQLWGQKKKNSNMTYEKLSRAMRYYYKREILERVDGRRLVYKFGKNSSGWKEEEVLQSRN
In short: as §1

[18] = target: CRX (Homo sapiens, UniProt O43186 1-299); conditions: protein: recombinant; tags: N-terminal GST; dsDNA, one strand shown
Chain of CRX (O43186 whole entry): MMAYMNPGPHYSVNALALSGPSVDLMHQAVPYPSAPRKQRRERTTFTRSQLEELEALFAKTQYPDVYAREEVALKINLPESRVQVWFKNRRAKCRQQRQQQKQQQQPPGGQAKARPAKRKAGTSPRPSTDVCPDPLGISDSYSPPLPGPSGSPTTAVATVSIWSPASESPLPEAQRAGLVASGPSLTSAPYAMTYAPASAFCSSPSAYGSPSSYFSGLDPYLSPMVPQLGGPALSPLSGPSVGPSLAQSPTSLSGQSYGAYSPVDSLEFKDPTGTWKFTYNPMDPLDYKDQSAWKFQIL
In short: as §1

[19] = target: ETV1 (Homo sapiens, UniProt P50549 1-477); conditions: protein: recombinant; tags: N-terminal GST; dsDNA, one strand shown
Chain of ETV1 (P50549 whole entry): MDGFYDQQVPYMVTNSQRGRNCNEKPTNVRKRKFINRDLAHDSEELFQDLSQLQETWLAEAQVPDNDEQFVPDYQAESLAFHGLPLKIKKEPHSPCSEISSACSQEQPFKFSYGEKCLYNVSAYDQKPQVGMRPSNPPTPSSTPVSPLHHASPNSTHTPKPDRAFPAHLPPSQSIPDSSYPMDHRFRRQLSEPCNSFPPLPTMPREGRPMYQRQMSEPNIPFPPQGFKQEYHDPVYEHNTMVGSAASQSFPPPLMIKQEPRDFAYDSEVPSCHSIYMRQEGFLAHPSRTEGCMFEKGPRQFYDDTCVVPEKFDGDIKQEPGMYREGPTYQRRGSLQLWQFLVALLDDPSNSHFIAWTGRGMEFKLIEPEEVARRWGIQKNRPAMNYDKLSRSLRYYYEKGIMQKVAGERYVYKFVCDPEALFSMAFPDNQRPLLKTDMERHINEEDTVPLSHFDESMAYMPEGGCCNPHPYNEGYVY
In short: as §1

Sequence: TGACAA
- binding signal [1]: 1.18 fold enrichment (6-mer frequency, TF over GST control)
- binding signal [2]: 1.19 fold enrichment (6-mer frequency, TF over GST control)
- binding signal [3]: 1.32 fold enrichment (6-mer frequency, TF over GST control)
- binding signal [4]: 1.28 fold enrichment (6-mer frequency, TF over GST control)
- binding signal [5]: 1.38 fold enrichment (6-mer frequency, TF over GST control)
- binding signal [6]: 1.21 fold enrichment (6-mer frequency, TF over GST control)
- binding signal [7]: 1.25 fold enrichment (6-mer frequency, TF over GST control)
- binding signal [8]: 1.14 fold enrichment (6-mer frequency, TF over GST control)
- binding signal [9]: 1.12 fold enrichment (6-mer frequency, TF over GST control)
- binding signal [10]: 1.22 fold enrichment (6-mer frequency, TF over GST control)
- binding signal [11]: 1.22 fold enrichment (6-mer frequency, TF over GST control)
- binding signal [12]: 1.06 fold enrichment (6-mer frequency, TF over GST control)
- binding signal [13]: 1.11 fold enrichment (6-mer frequency, TF over GST control)
- binding signal [14]: 1.26 fold enrichment (6-mer frequency, TF over GST control)
- binding signal [15]: 1.2 fold enrichment (6-mer frequency, TF over GST control)
- binding signal [16]: 1.14 fold enrichment (6-mer frequency, TF over GST control)
- binding signal [17]: 1.3 fold enrichment (6-mer frequency, TF over GST control)
- binding signal [18]: 1.05 fold enrichment (6-mer frequency, TF over GST control)
- binding signal [19]: 1.25 fold enrichment (6-mer frequency, TF over GST control)
